Records with an inconclusive call do not appear. Entries that show only a call come without a potency. Active and inactive are the calls of the source. Calls follow the shape of the dose curve; as a rule, active = well fitted inhibition curve with a large enough effect; inconclusive = small, poorly fitted or top-dose-only effect; inactive = flat fitted curve, though single readings scatter.

This is an account of results in PubChem BioAssay (NCATS).
Potency is read from the fitted curve at half-maximal effect.

For the first assay, the system named is CP217. The assay is described as follows: qHTS profiling for inhibitors of Plasmodium falciparum proliferation (AID 504749). Also: nearly all actives have a fitted effect of over 60% in size. Conditions: P. falciparum in erythrocytes, SYBR Green DNA, 72 h; series mostly up to 28.7 µM. The gist of the method:
(§1)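 Infected RBCs, 0.3% parasitemia/2.5% Hct final; cpd 72 h, 37 C, 5% CO2; lysis buffer with saponin/triton/SYBR Green I, o/n RT dark; FI 485/535; norm. to artemisinin (0.29 uM) and DMSO.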
On the technique in general: In qHTS, concentration-response curves come from the screen itself.
With `CCN(CC)C(=O)c1cccnc1`, the Potency result was “inactive”.

As for `CNC(=O)C[C@@H](N)C(=O)N[C@@H](C(=O)N[C@@H]1C(=O)N2[C@@H]1SC(C)(C)[C@@H]2C(=O)O)c1ccc(O)cc1`, the Potency entry was “inactive”.

With `CCCCCCCCCCCCCCCCCC(=O)OCC(C)O` (stereo not drawn), the Potency entry is “inactive”.

On to `NC(=S)NS(=O)(=O)c1ccc(N)cc1`, for which the Potency entry is “inactive”.

For `N=C(N)n1cccn1`, the Potency result is “inactive”.

As to `Nc1ncnc2c1ncn2CCOCP(=O)(O)O`, the Potency entry was “inactive”.

For `CCC(C(=O)NC(N)=O)c1ccccc1` (stereo not drawn), the Potency result is “inactive”.

For the compound `CC(C)CCC[C@@H](C)[C@H]1CC[C@H]2[C@@H]3CC=C4C[C@@H](O)CC[C@]4(C)[C@H]3CC[C@]12C`, the Potency result is “inactive”.

Take `CC1=CCC2CC1C2(C)C` (stereo not drawn): the Potency result was “inactive”.

Turning to `NC(N)=O`, the Potency entry was “inactive”.

Turning to `Cc1ncc(C[n+]2csc(CCOP(=O)(O)OP(=O)(O)O)c2C)c(N)n1`, the Potency result is “inactive”.

As for `Nc1nc(=O)n([C@@H]2CS[C@H](CO)O2)cc1F`, the Potency entry is “inactive”.

With `CCOC(=O)[C@@H](N)CS`, the Potency result was “inactive”.

In the case of `OCC(O)CO`, the Potency entry was “inactive”.

Regarding `O=C1c2ccccc2C(=O)C1c1ccc(F)cc1`, the Potency entry is “inactive”.

Consider `O=C(O)COc1ccccc1/C=N/NC(=O)c1ccncc1`, for which the Potency entry is “inactive”.

For the compound `Cc1cccc(C)c1NC(=O)C1CCCCN1C` (stereo not drawn), the Potency result was “inactive”.

In the case of `CCC(C)[C@@H](N)C(=O)O` (stereo partly drawn), the Potency result was “inactive”.

In the case of `CC(C)(Oc1ccc(C2CCCc3ccccc32)cc1)C(=O)O` (stereo not drawn), the Potency entry was “inactive”.

Consider `CC(CC=O)CCCC(C)(C)O` (stereo not drawn), for which the Potency entry is “inactive”.

In the case of `S=C1SCN(Cc2ccccc2)CN1Cc1ccccc1`, the Potency result is “inactive”.

Turning to `CC(C)Cc1ccc([C@@H](C)C(=O)NS(C)(=O)=O)cc1`, the Potency entry is “inactive”.

As to `COc1cc2c(cc1OC)[C@@H](Cc1cc(OC)c(OC)c(OC)c1)[N+](C)(CCCOC(=O)CC/C=C/CCC(=O)OCCC[N+]1(C)CCc3cc(OC)c(OC)cc3[C@H]1Cc1cc(OC)c(OC)c(OC)c1)CC2` (stereo partly drawn), the Potency entry is “inactive”.

Turning to `COC(=O)CCC[N+](C)(C)C`, the Potency result was “inactive”.

For the compound `[O]=[Bi][O][Bi]=[O]`, the Potency entry is “inactive”.

Regarding `C[C@]12CC[C@@H]3c4ccc(OC(=O)c5ccccc5)cc4CC[C@H]3[C@@H]1CC[C@@H]2O`, the Potency entry was “inactive”.

In the case of `Cc1ccc(C(C)(C)c2ccc(C)cc2)cc1`, the Potency entry is “inactive”.

Take `FC(F)OC(Cl)C(F)(F)F` (stereo not drawn): the Potency result is “inactive”.

As for `CC(CCc1ccc(O)cc1)NCC(O)c1ccc(O)cc1` (stereo not drawn), the Potency entry is “inactive”.

As for `CC1=C(/C=C/C(C)=C/C=C/C(C)=C/C(=O)Oc2c(C)c(C)c3c(c2C)CC[C@@](C)(CCC[C@H](C)CCC[C@H](C)CCCC(C)C)O3)C(C)(C)CCC1`, the Potency entry is “inactive”.

`O=P(O)(O)OP(=O)(O)OP(=O)(O)O`: the Potency result is “inactive”.

For the compound `CO/N=C(\C(=O)N[C@@H]1C(=O)N2C(C(=O)[O-])=C(C[n+]3cccc4c3CCC4)CS[C@H]12)c1csc(N)n1`, the Potency entry was “inactive”.

For the compound `CCCCCCCCCCCC(=O)OCC(O)CO` (stereo not drawn), the Potency result was “inactive”.

On to `CS(=O)(=O)OCC(O)C(O)COS(C)(=O)=O` (stereo not drawn), for which the Potency entry is “inactive”.

Take `CC1=CC(=O)NS(=O)(=O)O1`: the Potency result was “inactive”.

For `O=C(O)CCCC/C=C(\c1ccccc1)c1cccnc1`, the Potency entry was “inactive”.

In the case of `CCN(CC)C(=S)S`, the Potency result was “inactive”.

`C[Se]CC[C@H](N)C(=O)O`: the Potency entry was “inactive”.

Take `CC(C)[C@H](N)C(=O)OCC(CO)OCn1cnc2c(=O)[nH]c(N)nc21` (stereo partly drawn): the Potency entry is “inactive”.

The subject of another assay is CP237. The assay is described as above. The settings on record: P. falciparum in erythrocytes, SYBR Green DNA, 72 h; series mostly up to 28.7 µM. The gist of the method: as §1
Take `CCN(CC)C(=O)c1cccnc1`: the Potency entry was “inactive”.

As for `CNC(=O)C[C@@H](N)C(=O)N[C@@H](C(=O)N[C@@H]1C(=O)N2[C@@H]1SC(C)(C)[C@@H]2C(=O)O)c1ccc(O)cc1`, the Potency result was “inactive”.

For the compound `CCCCCCCCCCCCCCCCCC(=O)OCC(C)O` (stereo not drawn), the Potency result was “inactive”.

On to `NC(=S)NS(=O)(=O)c1ccc(N)cc1`, for which the Potency result is “inactive”.

For `N=C(N)n1cccn1`, the Potency entry is “inactive”.

In the case of `Nc1ncnc2c1ncn2CCOCP(=O)(O)O`, the Potency entry is “inactive”.

As for `CCC(C(=O)NC(N)=O)c1ccccc1` (stereo not drawn), the Potency entry was “inactive”.

As to `CC(C)CCC[C@@H](C)[C@H]1CC[C@H]2[C@@H]3CC=C4C[C@@H](O)CC[C@]4(C)[C@H]3CC[C@]12C`, the Potency entry was “inactive”.

Turning to `CC1=CCC2CC1C2(C)C` (stereo not drawn), the Potency entry is “inactive”.

As to `NC(N)=O`, the Potency entry was “inactive”.

Turning to `Cc1ncc(C[n+]2csc(CCOP(=O)(O)OP(=O)(O)O)c2C)c(N)n1`, the Potency result is “inactive”.

Turning to `Nc1nc(=O)n([C@@H]2CS[C@H](CO)O2)cc1F`, the Potency result is “inactive”.

As for `CCOC(=O)[C@@H](N)CS`, the Potency result is “inactive”.

Regarding `OCC(O)CO`, the Potency result was “inactive”.

For the compound `O=C1c2ccccc2C(=O)C1c1ccc(F)cc1`, the Potency result is “inactive”.

Consider `O=C(O)COc1ccccc1/C=N/NC(=O)c1ccncc1`, for which the Potency entry is “inactive”.

Consider `Cc1cccc(C)c1NC(=O)C1CCCCN1C` (stereo not drawn), for which the Potency result is “inactive”.

In the case of `CCC(C)[C@@H](N)C(=O)O` (stereo partly drawn), the Potency result is “inactive”.

Consider `CC(C)(Oc1ccc(C2CCCc3ccccc32)cc1)C(=O)O` (stereo not drawn), for which the Potency result was “inactive”.

As for `CC(CC=O)CCCC(C)(C)O` (stereo not drawn), the Potency result is “inactive”.

As to `S=C1SCN(Cc2ccccc2)CN1Cc1ccccc1`, the Potency result is “inactive”.

As to `CC(C)Cc1ccc([C@@H](C)C(=O)NS(C)(=O)=O)cc1`, the Potency entry is “inactive”.

As for `COc1cc2c(cc1OC)[C@@H](Cc1cc(OC)c(OC)c(OC)c1)[N+](C)(CCCOC(=O)CC/C=C/CCC(=O)OCCC[N+]1(C)CCc3cc(OC)c(OC)cc3[C@H]1Cc1cc(OC)c(OC)c(OC)c1)CC2` (stereo partly drawn), the Potency entry was “inactive”.

On to `COC(=O)CCC[N+](C)(C)C`, for which the Potency result was “inactive”.

With `[O]=[Bi][O][Bi]=[O]`, the Potency result is “inactive”.

Take `C[C@]12CC[C@@H]3c4ccc(OC(=O)c5ccccc5)cc4CC[C@H]3[C@@H]1CC[C@@H]2O`: the Potency is 4.47 µM (active).

With `Cc1ccc(C(C)(C)c2ccc(C)cc2)cc1`, the Potency result was “inactive”.

With `FC(F)OC(Cl)C(F)(F)F` (stereo not drawn), the Potency result is “inactive”.

`CC(CCc1ccc(O)cc1)NCC(O)c1ccc(O)cc1` (stereo not drawn): the Potency entry is “inactive”.

On to `CC1=C(/C=C/C(C)=C/C=C/C(C)=C/C(=O)Oc2c(C)c(C)c3c(c2C)CC[C@@](C)(CCC[C@H](C)CCC[C@H](C)CCCC(C)C)O3)C(C)(C)CCC1`, for which the Potency entry was “inactive”.

In the case of `O=P(O)(O)OP(=O)(O)OP(=O)(O)O`, the Potency result was “inactive”.

Regarding `CO/N=C(\C(=O)N[C@@H]1C(=O)N2C(C(=O)[O-])=C(C[n+]3cccc4c3CCC4)CS[C@H]12)c1csc(N)n1`, the Potency result was “inactive”.

With `CCCCCCCCCCCC(=O)OCC(O)CO` (stereo not drawn), the Potency result is “inactive”.

With `CS(=O)(=O)OCC(O)C(O)COS(C)(=O)=O` (stereo not drawn), the Potency entry was “inactive”.

For `CC1=CC(=O)NS(=O)(=O)O1`, the Potency entry is “inactive”.

For the compound `O=C(O)CCCC/C=C(\c1ccccc1)c1cccnc1`, the Potency entry was “inactive”.

`CCN(CC)C(=S)S`: the Potency entry is “inactive”.

As for `C[Se]CC[C@H](N)C(=O)O`, the Potency result was “inactive”.

Take `CC(C)[C@H](N)C(=O)OCC(CO)OCn1cnc2c(=O)[nH]c(N)nc21` (stereo partly drawn): the Potency result is “inactive”.
